Screening results (PubChem BioAssay)
IL1B secr inh = blocks inflammasome-driven IL-1 beta release; actives 4.7% (n = 360,000); activity change, % at 57.5 µM; THP-1 LPS/ATP IL-1B secretion, AlphaLISA, 16 h; hits give low values; in the data active = activity change below about -50%; inconclusive = mostly about -30% to -49%; note: % is set by controls: 0 for no effect and ±100 for the full control effect
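Secreted IL-1B measured by AlphaLISA bead assay after 16 h compound exposure of THP-1 cells; compounds (final up to 57.5 uM) added 1 h before LPS (250 ng/mL) and ATP (1.25 mM) stimulation; lower signal means less secretion.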
Vif-APOBEC3G blk = inhibitors of Vif-APOBEC3G interaction | Q9HC16 | HeLa A3G-eYFP + Vif (tagged APOBEC3G with the HIV-1 protein that degrades it), YFP fluorescence, overnight | Potency, µM (doses to about 46.1 µM), for the others: at the top dose activity, negative = active, hits mostly inhibitors | actives 0.076% (n = 410,000) | AID 602310; note: potency is the fitted concentration of half-maximal effect; % is set by controls: 0 for no effect and ±100 for the full control effect; nearly all actives have a fitted effect of over 60% in size
Target sequence (Q9HC16 whole entry, looked up): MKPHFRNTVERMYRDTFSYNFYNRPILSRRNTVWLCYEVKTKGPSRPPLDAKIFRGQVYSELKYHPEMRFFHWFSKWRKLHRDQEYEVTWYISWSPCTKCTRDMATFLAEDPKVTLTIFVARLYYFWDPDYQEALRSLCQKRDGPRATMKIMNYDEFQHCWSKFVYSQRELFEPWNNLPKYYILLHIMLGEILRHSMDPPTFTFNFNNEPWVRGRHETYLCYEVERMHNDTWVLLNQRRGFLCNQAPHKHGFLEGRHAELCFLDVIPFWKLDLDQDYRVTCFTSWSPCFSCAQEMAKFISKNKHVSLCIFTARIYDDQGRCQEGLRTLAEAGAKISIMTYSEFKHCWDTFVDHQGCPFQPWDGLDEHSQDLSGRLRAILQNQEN
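HeLa cells stably expressing Vif and C-terminally eYFP-tagged A3G, seeded overnight at 37 deg C, then exposed to compound by pintool overnight at 37 deg C. Rise in yellow fluorescence (Ex 488/Em 500-530, Acumen) marks blocked Vif-driven A3G degradation.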
SW480 rerep = inducers of DNA re-replication in SW480 colon cancer cells | AID 624297 | SW480 DNA re-replication, Hoechst DNA content imaging, 48 h | actives 1.8% (n = 340,000) | Potency, µM (top dose mostly 46.1 µM), for the others: at the highest dose re-replication activation, most hits filed as activators; note: potency is the fitted concentration of half-maximal effect; % of control where 0% means no effect; nearly all actives have a fitted effect of over 55% in size
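SW480 cells exposed to compounds for 48 hr at 37 C, 5% CO2, then Hoechst-stained 40 min. Nuclear DNA content imaged by fluorescence scanning (405 nm excitation, 500-530 nm emission); re-replication scored as increased high-intensity nuclei.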
MCF10A rerep = induces DNA re-replication in MCF 10a normal breast cells. MCF 10A DNA re-replication, Hoechst nuclear intensity, 48 h. Potency, µM (titrated, usually from 46.1 µM), for the others: top-dose activity, positive = re-replication, actives largely listed as activators. actives 2.9% (n = 350,000). AID 624296; note: potency is the fitted concentration of half-maximal effect; % of control where 0% means no effect; nearly all actives have a fitted effect of over 50% in size
Vif-A3F inh = Vif-A3F binding inhibition. actives 0.2% (n = 390,000). Potency, µM (series often up to 46.1 µM), without a hit: at the highest dose activity, negative = active. HeLa A3F-eYFP + Vif (tagged APOBEC3F with the HIV-1 protein that degrades it), YFP fluorescence increase; note: potency is the fitted concentration of half-maximal effect; % of control where 0% means no effect; nearly all actives have a fitted effect of over 65% in size
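Fluorescence increase (Ex 488/Em 500-530) after overnight compound treatment at 37 deg C flags inhibition of Vif-driven A3F-eYFP loss in stable HeLa A3F-eYFP/Vif cells seeded overnight beforehand.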
Giardia killer = kills Giardia lamblia. Giardia lamblia trophozoite viability. activity change, % at 7.66 µM, hits read low. actives 0.15% (n = 340,000); in the data active = activity change below about -80%; inconclusive = between about -30% and that limit;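 note: parasites exposed to compound for two days anaerobically before the ATP read; % is set by controls: 0 for no effect and ±100 for the full control effect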
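Giardia lamblia trophozoites (100 cells/well) were incubated with compounds for 48 h at 37 deg C under anaerobic conditions. Viability was read as ATP content by one-step luminescence after 15-30 min at room temperature.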
* marks the source's active call; other numbers are inactive results. Only some compounds are listed: those with a hit (about 6.9% of all), similar ones and a draw of the others. Unless noted, calls come from the whole dose curve; as a rule, active = well fitted curve in the direction sought with a large enough effect; inconclusive = small, poorly fitted or top-dose-only effect, or another doubt; inactive = no such curve, though single readings can be large; an effect the other way counts as inactive or inconclusive.

`COC(=O)c1ccc(/C=C/C(=O)c2ccc(OC)c(OC)c2)cc1` gave IL1B secr inh -59*, Vif-APOBEC3G blk -16%, SW480 rerep inconclusive, MCF10A rerep inconclusive, Vif-A3F inh -4% and Giardia killer 1.
For CCc1ccc(NC(=O)CSC2=Nc3ccccc3C3=NC(CC(=O)NCc4ccc5c(c4)OCO5)C(=O)N23)cc1 (centres undefined) the results were Vif-APOBEC3G blk 3% and Vif-A3F inh -4%.
CCOCCCNc1nc2cc(OC)c(OC)cc2c2nc(-c3ccccc3)nn12 was read as Vif-APOBEC3G blk -4% and Vif-A3F inh 0%.
COc1ccc(NC(C)C(=O)Nc2ccc(C(C)(C)C)cc2)cc1Cl (centres undefined) was read as IL1B secr inh -54*, Vif-APOBEC3G blk -1%, SW480 rerep 12%, MCF10A rerep 16µM*, Vif-A3F inh 5% and Giardia killer 1.
COC(=O)c1ccccc1NC1=C/C(=N\S(=O)(=O)c2cccs2)c2ccccc2C1=O was read as IL1B secr inh -92*, Vif-APOBEC3G blk -10%, SW480 rerep 4.6µM*, MCF10A rerep 18µM*, Vif-A3F inh 3% and Giardia killer 8.
CSCCC(C(=O)NC1CCCC1)n1c(C2CCCC2)nc2ccccc21 (centres undefined) was read as IL1B secr inh -88*.
O=C(Nc1cccc(C(F)(F)F)c1)Nc1nnc([C@H]2C[C@H](O)[C@@H](CO)O2)s1 was read as IL1B secr inh 1 and Vif-APOBEC3G blk 3%.
`CN(C)c1ccc(/C=C/c2sc3ccccc3[n+]2Cc2ccccc2)cc1` gave Vif-APOBEC3G blk -7%.
For Cc1cc(C(C)(C)C)cc(S(=O)(=O)Nc2ccc(O)c(C(=O)O)c2)c1C the results were IL1B secr inh 4, Vif-APOBEC3G blk 0%, SW480 rerep -11%, MCF10A rerep 3%, Vif-A3F inh -11% and Giardia killer -7.
CC1CCCN(CCOc2ccc3ccccc3c2Br)C1 (centres undefined) was read as IL1B secr inh -216*, Vif-APOBEC3G blk 0%, SW480 rerep -7%, MCF10A rerep 15µM*, Vif-A3F inh -18% and Giardia killer -6.
`Cc1ccc(C(=O)NC(=S)N2CCN(c3ccccc3F)CC2)cc1` gave IL1B secr inh -1, Vif-APOBEC3G blk 0%, SW480 rerep 23µM*, MCF10A rerep 2%, Vif-A3F inh 5% and Giardia killer 18.
For CCOc1cc2ccccc2cc1C(=O)OCC(=O)Nc1ccc(Br)cc1 the results were Vif-APOBEC3G blk 1%.
`CCOC(=O)c1ccc(NC(=O)Nc2ccc3c4c(cccc24)C(=O)N3CC)cc1` gave IL1B secr inh 21, Vif-APOBEC3G blk 2%, SW480 rerep 7%, MCF10A rerep 23µM*, Vif-A3F inh inconclusive and Giardia killer 2.
Screening CCOC(=O)c1cnc2ccc(C(=O)OC)cc2c1NCCCN1CCOCC1 returned IL1B secr inh -60*, Vif-APOBEC3G blk 2%, SW480 rerep 8%, MCF10A rerep -1%, Vif-A3F inh 2% and Giardia killer 11.
CN(C)CCn1c(=O)n(Cc2ccccc2)c(=O)c2c3c(sc21)CCCCC3 was read as IL1B secr inh -64*, Vif-APOBEC3G blk 3%, SW480 rerep 0%, MCF10A rerep 11%, Vif-A3F inh 11% and Giardia killer -17.
`CCOC(=O)c1[nH]c(C)c(CCC(=O)Nc2cc(Cl)ccc2C)c1C` gave Vif-APOBEC3G blk 0% and Vif-A3F inh 3%.
Screening CCc1nc2c(OCCOc3ccc(F)cc3)cccn2c1N(C)C(=O)c1ccc(C)cc1 returned IL1B secr inh -60* and Vif-APOBEC3G blk -4%.
`O=C(N/N=C/c1ccc(N2CCCCC2)o1)c1ccccc1[N+](=O)[O-]` gave IL1B secr inh inconclusive, Vif-APOBEC3G blk inconclusive, SW480 rerep 7.3µM*, MCF10A rerep 5.8µM*, Vif-A3F inh inconclusive and Giardia killer 17.
Screening Cc1ccc(OCC(=O)N2CCC(Cc3ccccc3)CC2)c([N+](=O)[O-])n1 returned IL1B secr inh -17, Vif-APOBEC3G blk 2%, SW480 rerep -20%, MCF10A rerep 1%, Vif-A3F inh 0% and Giardia killer inconclusive.
For CCc1cccc(C)c1NC(=O)CN1C(=O)c2ccccc2Sc2ncccc21 the results were Vif-APOBEC3G blk 0% and Vif-A3F inh 1%.
Cc1nn(Cc2ccccc2)c(C)c1C(=O)OCC(=O)c1cc(C)n(C2CC2)c1C was read as IL1B secr inh -58*, Vif-APOBEC3G blk 4%, SW480 rerep 2%, MCF10A rerep -2%, Vif-A3F inh 1% and Giardia killer 0.
For CC(=O)c1cc(-c2ccccc2)n(CC(=O)Nc2cccc(C)c2C)c1C the results were IL1B secr inh 10, Vif-APOBEC3G blk -5%, SW480 rerep -1%, MCF10A rerep -3%, Vif-A3F inh -8% and Giardia killer -1.
Screening NS(=O)(=O)c1ccc(Sc2ccccn2)c([N+](=O)[O-])c1 returned Vif-APOBEC3G blk 0%, SW480 rerep -26%, MCF10A rerep -6%, Vif-A3F inh 0% and Giardia killer 6.
CC1(C)OC(=O)C(=Cc2ccc(-c3ccc(S(N)(=O)=O)cc3)o2)C(=O)O1 was read as IL1B secr inh -7, Vif-APOBEC3G blk -20%, SW480 rerep inconclusive, MCF10A rerep 18µM*, Vif-A3F inh 0% and Giardia killer 7.
Screening Cc1nn2c(NCCN(C)C)c3c(nc2c1-c1ccccc1)CCCC3 returned IL1B secr inh -58*, Vif-APOBEC3G blk 5%, SW480 rerep inconclusive, MCF10A rerep 13%, Vif-A3F inh -5% and Giardia killer -6.
